High-throughput results deposited in PubChem by several laboratories.
CYP2C9 activ: CYP2C9 (human) activation | 96,000 compounds, 1.4% hits | P11712 | recombinant CYP2C9, luciferin-H conversion, luminescence; hits give high values; factor 1 = untreated enzyme, 0 = blocked | activation factor at 5 µM;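 active = activation factor of 2 or more for CYP2C9 at a 5 µM dose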;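 note: 0 = sulfaphenazole-blocked wells and 1 = vehicle-only wells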
CYP2C19 inh: blocks human cytochrome P450 2C19 | CYP2C19 Supersomes, luciferin-H EGE luminescence, 30 min | inhibition, % at 5 µM | 96,000 compounds, 21% hits | AID 778;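 active = CYP2C19 inhibition above a set limit at 5 µM in the primary screen, cut at about 50% in these data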;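 note: plate controls were negative control wells for no effect and 2.5 mM tranylcypromine positive control for full effect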
Target sequence (P33261 whole entry, looked up): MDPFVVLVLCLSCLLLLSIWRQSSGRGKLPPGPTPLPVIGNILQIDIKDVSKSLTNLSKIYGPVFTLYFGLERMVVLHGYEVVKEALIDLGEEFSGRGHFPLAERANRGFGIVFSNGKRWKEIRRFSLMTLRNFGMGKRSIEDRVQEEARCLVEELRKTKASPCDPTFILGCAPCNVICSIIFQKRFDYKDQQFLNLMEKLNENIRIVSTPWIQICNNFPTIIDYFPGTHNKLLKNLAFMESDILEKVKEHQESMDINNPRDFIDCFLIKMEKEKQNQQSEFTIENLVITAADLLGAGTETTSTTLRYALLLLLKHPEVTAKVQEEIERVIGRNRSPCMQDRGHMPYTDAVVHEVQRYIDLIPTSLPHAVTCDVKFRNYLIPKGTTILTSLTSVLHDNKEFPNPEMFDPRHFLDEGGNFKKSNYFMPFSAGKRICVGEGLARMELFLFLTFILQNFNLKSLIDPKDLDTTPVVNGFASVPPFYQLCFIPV
CYP2C9 inh: inhibitors of human CYP2C9; CYP2C9 Supersomes, luciferin-H conversion, luminescence; inhibition, % at 5 µM; 96,000 compounds, 20% hits; AID 777;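 active = blocking of liver enzyme CYP2C9 beyond about 50% at 5 µM, limit read from the data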
CYP2C19 activ: activators of human cytochrome P450 2C19; P33261; recombinant CYP2C19, luciferin-H EGE luminescence; hits give high values; 0 = fully inhibited enzyme, 1 = untreated enzyme; activation factor at 5 µM; 96,000 tested, under 10 active; AID 1025;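 active = activation factor of at least 2 at 5 µM in the primary screen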;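 note: 0 = wells with 2.5 mM tranylcypromine and 1 = vehicle-only wells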
Cav32 inh: blocks human Cav3.2 T-type calcium channel. Cav3.2-expressing cells, Fluo-4 calcium fluorescence FDSS; hits give low values. O95180. 100,000 compounds, 4% hits. B-score at 10 µM. AID 449739;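 active = single-dose well whose peak fluorescence ratio is a statistical outlier from its plate by either plate-standardised score or position-corrected B-score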
* = called active by the depositor; x = no result shown. The list is not random: actives were taken first. Their share in the collection is about 27%.

SMILES	CYP2C9 activ	CYP2C19 inh	CYP2C9 inh	CYP2C19 activ	Cav32 inh
O=C(c1ccncc1)N(Cc1ccccc1)Cc1nc2ccccc2c(=O)[nH]1	0.1	56*	93*	0.4	1.2
Cc1ccc(Cl)cc1N1CCN(C(=O)c2ccc(NS(=O)(=O)c3c(C)noc3C)cc2)CC1	0	15	100*	0.9	x
CCc1nc2oc3cc(OC)ccc3c(=O)c2c(=O)n1Cc1ccccc1	0.5	53*	49	0.5	0.99
COc1ccc(OC2OC3COC(C)(C)OC3C(O)C2NC(C)=O)cc1 (centres undefined)	x	x	x	x	0.42
CCNC(=S)NNC(=O)c1csc2c1CCCC2	1	32	-3	0.7	-0.94
C=CCn1c(=S)[nH]c2sc3c(c2c1=O)CCC3	x	x	x	x	0.25
Cc1cc([N+](=O)[O-])ccc1NC(=S)NC(=O)Cc1ccccc1	1	17	4	0.8	-1.3
C#CCOc1ccc2c(C)cc(=O)oc2c1	1	64*	2	0.4	x
COC(=O)[C@H](Cc1ccccc1)NC(=O)NCc1cccs1	0.8	63*	20	0.4	0.4
COc1cccc(-c2nnc3sc(-c4ccccc4)nn23)c1	1	12	0	0.9	-0.00093
CCN1CCN(CC(O)COC(C)C)CC1 (centres undefined)	1.2	22	-23	0.8	-0.61
O=C(C1=C[C@H](c2coc3ccccc3c2=O)C[C@H](OCCCCO)O1)N1CCN(Cc2ccc3c(c2)OCO3)CC1	x	x	x	x	0.17
Cc1onc(-c2ccccc2Cl)c1C(=O)Nc1ccccc1C(=O)NC(C)C	0.2	43	79*	0.6	-0.66
CCn1c(CSc2nc3ccccc3s2)nnc1SCC(=O)c1ccc(Cl)cc1	1	0	-3	1	-4.2*
C/C(=N/NC(=O)CNc1ccc(C)cc1)c1ccc(Br)s1	1	-1	0	1	0.017
CSc1nnc(-c2sc(-c3ccccc3)nc2C)n1C	0.3	42	72*	0.6	-0.009
c1cnc(N2CCN(Cc3c[nH]c4ccccc34)CC2)nc1	0.7	46	35	0.5	0.23
COc1ccc(NC(=O)CN2CCN(CC(=O)Nc3ccccc3Cl)CC2)cc1	0.5	85*	49	0.2	0.69
O=C(C1=C[C@@H](c2ccc(C(F)(F)F)cc2)C[C@@H](OCCCCO)O1)N1CCN(Cc2ccc3c(c2)OCO3)CC1	x	x	x	x	-2.9
CCOC(=O)N1CCC(n2c(SCC(=O)Nc3ccccc3OC)nc3ccccc3c2=O)CC1	0	90*	95*	0.1	-3
CC1=CC(C)(C)N(C(=O)CSc2ncn[nH]2)c2ccccc21	0.9	48	8	0.5	0.62
O=C(COC(=O)c1ccc(S(=O)(=O)N2CCCC2)cc1)NCc1ccc(F)cc1	0.7	23	26	0.8	0.36
O=C(NC1CC1)C1CCN(c2ccc(S(=O)(=O)N3CCOCC3)cc2)CC1	0.3	-2	74*	1	0.86
CCn1c(CNC(=O)c2ccc3c(c2)OCO3)nnc1SCC(=O)Nc1cc(C)ccc1OC	0.9	19	14	0.8	x
CC(=O)c1c(O)c(C)c(-c2ccccc2)n(-c2ccccc2)c1=O	1	-1	-1	1	-3.6*
SMILES	CYP2C9 activ	CYP2C19 inh	CYP2C9 inh	CYP2C19 activ	Cav32 inh
COc1ccc(N(C)S(=O)(=O)c2ccc3c(c2)oc(=O)n3C)cc1	0.9	44	13	0.6	0.005
COc1ccccc1CNC(=O)c1c(-c2ccccc2)nn(-c2ccccc2)c1C	0.7	48	28	0.5	-1.9
Cc1noc(C)c1CSc1cc(C)c2ccccc2n1	0.5	86*	55*	0.1	-0.76
CCN(c1cccc(C)c1)S(=O)(=O)c1c(C)[nH]c(=O)[nH]c1=O	1.3	-4	-29	1	0.66
COc1ccc(CCNC(=O)CSc2nnnn2-c2ccccc2)cc1	0.2	76*	78*	0.2	-0.014
Cc1cc(S(=O)(=O)N2CCN(c3ccccc3O)CC2)c(C)s1	0.7	71*	30	0.3	-0.94
Cc1ccc(OCc2nc(-c3ccc(Cl)cc3)n[nH]2)cc1	0.1	95*	94*	0	-2.4
COC(=O)C1=C(C(=O)OC)[C@@H]2N(C)c3ccccc3[C@@]23C[C@@H](CO)N(C(=O)C2CCC2)C3=N1	x	x	x	x	-0.73
Cc1cc(-c2cc(-c3ccc(Cl)cc3)nc(N)c2C#N)co1	0.3	83*	69*	0.2	x
CCOc1ccc(CCNC(=O)C(C)n2nc(C)n3c(cc4occc43)c2=O)cc1OCC (centres undefined)	0.4	27	62*	0.7	-0.46
